Assay results: PubChem BioAssay

target: Homeobox protein Hox-A13 (Mus musculus) (UniProt Q62424); test: inhibitors of HoxA13-DNA binding, primary screen, biochemical, fluorescence polarization, labeled oligonucleotide (AID 1185); settings: 15 min, higher = more signal, called active from +8 up or from −8 down
Sequence (Q62424 whole entry, looked up): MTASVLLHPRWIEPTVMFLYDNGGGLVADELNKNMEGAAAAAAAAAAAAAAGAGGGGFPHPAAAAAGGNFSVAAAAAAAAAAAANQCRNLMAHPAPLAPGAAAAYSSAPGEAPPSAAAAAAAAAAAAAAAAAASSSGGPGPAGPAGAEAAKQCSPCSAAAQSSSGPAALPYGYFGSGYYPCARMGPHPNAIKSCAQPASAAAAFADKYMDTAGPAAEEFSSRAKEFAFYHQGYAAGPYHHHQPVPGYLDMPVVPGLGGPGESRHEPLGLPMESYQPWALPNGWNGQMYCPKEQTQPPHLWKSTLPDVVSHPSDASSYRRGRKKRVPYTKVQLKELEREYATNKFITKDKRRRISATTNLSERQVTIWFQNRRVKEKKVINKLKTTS

z-score, inactive:
C=CCNC(=O)[C@@H]1[C@H]2C(=O)O[C@H](c3ccccc3)[C@H](c3ccccc3)N2[C@H](c2ccccc2OCCO)[C@@]12C(=O)N(C(=O)OCCOC)c1ccc(C#CC3=CCCCC3)cc12 1.31, CC(C)(C)OC(=O)CC[C@]1(C(=O)O)N=C(c2ccc(OCCCO)cc2)O[C@H]1c1ccccc1 -3.48, CN(C)CCCN1C(=O)[C@@]2(c3ccc([N+](=O)[O-])cc3)CC(=O)N(CC34CC5CC(CC(C5)C3)C4)[C@@H]2c2ccc(CO)cc21 -2.47, C=C(C(=O)CC[C@H](OC(=O)c1cccnc1)c1cccc(OCCO)c1)C(C)C -3.82, O=C1OCC=C[C@H]2OC34C=CCN(Cn5nnc6ccccc65)C(=O)[C@H]3N(CCCCCCO)C(=O)[C@@H]4[C@@H]12 (some centres undefined) -4.69, COCCOC(=O)N1C(=O)[C@@]2(c3cc(C#CCNC(N)=O)ccc31)[C@H](C(=O)N1CCCCCCC1)[C@H]1C(=O)O[C@H](c3ccccc3)[C@H](c3ccccc3)N1[C@@H]2c1ccc(O)cc1 0.172, COc1ccc(CCNC(=O)[C@@]2(Sc3ccc(C)cc3)CC(=O)N(Cc3cc(C(F)(F)F)cc(C(F)(F)F)c3)[C@@H]2c2ccc(CO)cc2I)cc1 -2.57, COc1cc2c(cc1O)C(C)N(Cc1cc3c(cc1Br)OCO3)CC2 (centres undefined) -1.58, CC(C)(C)OC(=O)CC[C@@]1(C(=O)O)N=C(c2ccc(OCCCO)cc2)O[C@@H]1c1ccccc1CN=[N+]=[N-] -4.73, CC(C)C(=C=CC[C@H](O)c1ccc(OCCO)cc1)C[C@H](O)c1cc(Cl)cc(Cl)c1O -1.35, CC(C)NC(=O)[C@@]1(C)c2ccccc2C(=O)N(C(C)C)[C@H]1c1ccc(CO)cc1 -2.26, CCOC(=O)[C@H]1C/C=C/C[C@H](C(=O)OCC)C(=O)O[C@H]2[C@@H](OC)O[C@H](CO)[C@@H](OC(=O)CCc3ccccc3)[C@@H]2OC1=O -2.57, COCCOC(=O)N1C(=O)[C@@]2(c3cc(C#Cc4ccc(OC)cc4)ccc31)[C@H](C(=O)NC[C@H](O)c1ccccc1)[C@H]1C(=O)O[C@H](c3ccccc3)[C@H](c3ccccc3)N1[C@@H]2c1ccc(O)cc1 -1.78, COc1ccc([Si](C)(C)[C@@H]2[C@@H](CC(=O)N3CCC[C@H]3CO)O[C@]3(C(=O)N(Cc4ccc(N5C(=O)c6cccc7cccc5c67)cc4)c4ccccc43)[C@H]2C)cc1 -3.19, O=C1O[C@@H](c2ccccc2)[C@@H](c2ccccc2)N2[C@@H](c3ccccc3OCCO)[C@]3(C(=O)Nc4ccccc43)[C@@H](C(=O)NC[C@H](O)c3ccccc3)[C@H]12 -5.34, COC(=O)[C@@]1(Cc2ccc(OC)cc2)[C@H]2c3cc(C(=O)N(C)C)n(CCc4c[nH]c5ccc(O)cc45)c3C[C@H]2CN1C(=O)c1ccccc1 -1.44, C[N+](C)(C)CCCC[C@@H]1NC(=O)[C@@H]2C[C@H](C(=O)O)[C@H](c3ccc(O)cc3)N2C1=O -1.93, COc1ccc([Si](C)(C)[C@@H]2[C@@H](CCn3cc([C@H](O)c4ccccc4)nn3)O[C@]3(C(=O)N(Cc4ccc(N5CCOC5=O)cc4)c4ccccc43)[C@H]2C)cc1 -3.54, CC(=O)n1cc(C(O)C2C=CC3C(=O)N(Cc4ccccc4)C(=O)C3N2n2cnnc2)c2ccccc21 (centres undefined) -3.16, C=CC[C@]12N=C(c3ccc(OCCCO)cc3)O[C@H]1c1ccccc1N(C)C2=O -4.31, CC1CC/C=C\[C@H]2OC34C=CCN(c5ccc6ccccc6c5)C(=O)[C@H]3N(C(CO)C(C)C)C(=O)[C@@H]4C2C(=O)O1 (some centres undefined) -6.57, C=CCOC(=O)[C@H]1[C@@H]2C(=O)O[C@@H](c3ccccc3)[C@@H](c3ccccc3)N2[C@@H](c2ccc(OCCOC(=O)[C@H]3C[C@H]4C(=O)N[C@@H](Cc5ccccc5)C(=O)N4[C@H]3c3cccc(OCCO)c3)cc2)[C@]12C(=O)Nc1ccc(I)cc12 0.643, CN(C)CCCCNC(=O)[C@H]1C[C@H]2C(=O)N[C@@H](CCCCN(C)C)C(=O)N2[C@H]1c1cccc(OCCO)c1 -3.26, CCCC[C@@H]1C[C@H]1[C@@H](NC(=O)c1cccnc1)c1ccc(-c2ccccc2)cc1 -3.43
